DENV2 CPE – DENV2-induced cell death inhibition; DENV2-infected cells, cytopathic effect rescue, plate reader; CPE inhibition, % at 9.99 µM; 1.7% of 350,000 active; AID 651640; in the data active = CPE inhibition above about 20%, passing the limit was not always enough; tested in BHK-21 cells;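 note: 0% = median of neutral control wells and 100% = median of positive control wells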
PDI inh – blocks human protein disulfide isomerase activity. P07237. PDI insulin aggregation turbidity, A650, 90 min. inhibition, % at 10 µM. 0.052% of 350,000 active. AID 588391;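 active = mean inhibition across replicates of 30% or more, whatever share of single replicates reach that level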
Target sequence (P07237 whole entry, looked up): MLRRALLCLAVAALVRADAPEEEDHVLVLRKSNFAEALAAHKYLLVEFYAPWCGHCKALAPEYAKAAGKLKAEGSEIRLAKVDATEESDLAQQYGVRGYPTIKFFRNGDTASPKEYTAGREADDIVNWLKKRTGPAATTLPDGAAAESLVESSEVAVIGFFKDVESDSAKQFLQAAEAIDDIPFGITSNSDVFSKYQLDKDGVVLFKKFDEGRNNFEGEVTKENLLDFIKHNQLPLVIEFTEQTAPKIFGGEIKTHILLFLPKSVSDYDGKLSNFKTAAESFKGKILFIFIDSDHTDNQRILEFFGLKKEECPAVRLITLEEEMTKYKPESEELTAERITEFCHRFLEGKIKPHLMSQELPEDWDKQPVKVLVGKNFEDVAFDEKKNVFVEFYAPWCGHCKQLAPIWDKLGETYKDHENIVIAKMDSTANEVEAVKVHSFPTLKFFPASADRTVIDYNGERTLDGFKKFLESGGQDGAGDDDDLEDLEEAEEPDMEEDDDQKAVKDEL
ERp5 block – ERp5 (human) disulfide isomerase inhibition; inhibition, % at 9.99 µM; ERp5 insulin aggregation, absorbance 650 nm, 90 min; 0.05% of 350,000 active; AID 651711; Q15084;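 active = mean replicate inhibition above about 25%, with every replicate also reaching it, limit read from the data, passing the limit was not always enough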
AF4-AF9 inh – inhibitors of human MLL-AF4/AF9 interaction; AID 651704; inhibition, % at 10 µM; 0.47% of 350,000 active; AlphaScreen, biotin-AF4 peptide binding to FLAG-AF9; P42568;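 active = every replicate reaching a set inhibition limit, whatever the replicate mean, cut at about 25% in these data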;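 note: 0% = plate neutral control median and 100% = total signal loss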
ERAP1 HTS inh – ERAP1 (human) enzyme inhibition; Q9NZ08; recombinant ERAP1, Leu-AMC fluorescence, 60 min; inhibition, % at 10.7 µM; 0.15% of 340,000 active; AID 652197;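 active = mean replicate inhibition of at least 30%, or all replicates individually reaching that 30% level; inactive = mean below 30% and not every replicate reaching it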;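 note: 0% = neutral control wells and 100% = L-leucinethiol positive control wells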
* hit, by the source's call; ? = inconclusive; nt = no result given. The list is not random: actives were taken first. Their share in the collection is about 1.8%.

SMILES	DENV2 CPE	PDI inh	ERp5 block	AF4-AF9 inh	ERAP1 HTS inh
CCCC#Cc1cnc2c(c1)C(=O)N([C@H](C)CO)C[C@@H](C)[C@@H](CN(C)C(=O)c1ccccc1)O2	12.9	nt	1.1	-2.8	-1.0
COc1ccc(CN(C)C[C@H]2OCCCC[C@@H](C)Oc3ccc(N(C)C)cc3C(=O)N([C@H](C)CO)C[C@@H]2C)cc1	4.9	nt	3.6	8.7	-1.8
O=C(CSCc1ccc([N+](=O)[O-])cc1)Nc1ccc(S(=O)(=O)N2CCCCCC2)cc1	79.7*	-2.3	-1.9	-0.8	1.8
Cc1ccc(NC(=O)N2CCCC2)cc1Cl	-4.5	-8.4	0.5	-4.0	2.6
CC(C)NC(=O)NCC[C@H]1CC[C@@H](NS(=O)(=O)c2ccccc2)[C@@H](CO)O1	-7.2	nt	-7.9	1.7	-2.4
C[C@H](CO)N1C[C@H](C)[C@H](CN(C)S(=O)(=O)c2ccc(Cl)cc2)OCc2ccccc2-c2ccccc2C1=O	-3.4	nt	-4.7	4.4	0.0
COc1ccccc1NC(=O)Nc1ccc2c(c1)C(=O)N(C)C[C@@H](OC)[C@H](C)CN(Cc1ccccc1Cl)[C@H](C)CO2	28.4*	nt	0.0	3.2	-0.7
COCC(=O)N1CC(=O)N2[C@H](CO)[C@@H](c3ccc(-c4cccnc4)cc3)[C@@H]2C1	3.0	nt	7.0	-3.8	1.3
O=C(Nc1ccccc1)N1C[C@H]2[C@@H](c3ccccc31)[C@H](CO)N2C(=O)c1ccccn1	1.3	nt	1.6	-13.2	2.1
Cc1nc2cc(C(=O)O)ccc2n1-c1ccccc1	-6.4	-1.2	2.6	3.2	4.6
CC1(C(=O)NCc2ccccc2)CN(S(C)(=O)=O)CC(=O)N1Cc1ccc2c(c1)OCO2 (stereo unspecified)	0.8	nt	11.4	nt	-2.4
CC1CCCCN1CC(=O)Nc1ccc(Oc2ccccc2)cc1 (stereo unspecified)	nt	-7.6	nt	nt	nt
C[C@H]1CCCCO[C@H](CN(C)C(=O)C2CCCCC2)[C@@H](C)CN([C@@H](C)CO)C(=O)c2cc(NS(C)(=O)=O)ccc2O1	-3.8	nt	-1.8	-5.2	3.4
COC(=O)/C=C/c1cnc[nH]1	50.9*	-4.2	7.8	nt	0.4
CCC(=O)Nc1ccc2c(c1)C(=O)N(C)C[C@@H](OC)[C@H](C)CN(Cc1ccccc1)[C@@H](C)CO2	37.4*	nt	-3.1	0.1	-0.8
O=C(CCN1C(=O)S/C(=C\c2ccc(Cl)cc2)C1=O)Nc1ccc(C(=O)O)cc1	?	-0.8	-4.3	-0.2	0.0
CC(C)c1ccc(OC(=O)c2ccc3c(=O)n4c(nc3c2)CCC4)cc1	-2.7	2.7	2.0	2.6	77.8*
COC(=O)/C(=N/Nc1ccccc1)N1CCCc2ccccc21	nt	-3.0	4.0	36.9*	1.5
COc1ccc(-c2cc(C(F)(F)F)nc(S(=O)(=O)CCCC(=O)Nc3cccnc3Cl)n2)cc1OC	11.5	2.8	0.9	0.4	49.5*
CO[C@@H]1CN(C)C(=O)c2ccc(NC(=O)C3CC3)cc2OC[C@@H](C)N(C(=O)C2CCCCC2)C[C@H]1C	6.0	nt	-3.7	-5.7	-0.2
Cc1occc1C(=O)Nc1cc(S(=O)(=O)N2CCOCC2)ccc1OC(C)C	-4.9	-7.9	1.3	0.2	0.1
CC(=O)N(C)C[C@H]1Oc2cc(C#Cc3ccncc3)ccc2S(=O)(=O)N([C@H](C)CO)C[C@@H]1C	1.8	nt	-3.2	-1.9	0.1
Cc1ccc(S(=O)(=O)Nc2ccc3c(c2)C(=O)N([C@H](C)CO)C[C@H](C)[C@@H](CN(C)C(=O)Nc2c(C)noc2C)OCCCC[C@H](C)O3)cc1	-15.0	nt	2.7	-2.8	0.9
CC(=O)NCc1ccc(C(=O)CCl)cc1	12.6	2.9	-3.9	-1.1	3.9
CN1C[C@H]2[C@@H](c3ccccc31)[C@H](CO)N2C(=O)c1ccccn1	28.0*	nt	-1.1	-2.6	1.7
SMILES	DENV2 CPE	PDI inh	ERp5 block	AF4-AF9 inh	ERAP1 HTS inh
C[C@@H]1CCCCO[C@@H](CN(C)CC2CCCCC2)[C@@H](C)CN([C@H](C)CO)C(=O)c2cc(N(C)C)ccc2O1	48.3*	nt	-4.1	13.7	4.2
C[C@@H]1CN([C@@H](C)CO)C(=O)c2cc(NS(C)(=O)=O)ccc2O[C@@H](C)CCCCO[C@H]1CN(C)S(=O)(=O)c1ccc(F)cc1	67.2*	nt	0.2	-0.3	3.0
C[C@H]1CCCCO[C@@H](CN(C)S(=O)(=O)c2ccc(Cl)cc2)[C@@H](C)CN([C@@H](C)CO)C(=O)c2cc(N(C)C)ccc2O1	2.5	nt	0.4	?	-1.1
CCc1cnc(N2[C@H](C#N)[C@@H](c3ccccc3C3=CCCCC3)[C@@H]2CO)s1	?	nt	0.3	3.7	-1.0
O=S(=O)(c1ccc(F)cc1)N1[C@@H]2CNC[C@H]1C2c1ccc(-c2ccccc2)cc1 (stereo partly specified)	-7.2	nt	-4.6	-9.2	-4.8
COc1ccc(NC(=O)Nc2ccc3c(c2)C(=O)N([C@@H](C)CO)C[C@@H](C)[C@H](CN(C)C(=O)Nc2ccc(F)cc2)O3)cc1	20.6*	nt	1.3	1.9	-3.4
C[C@H](CO)N1C[C@H](C)[C@@H](CN(C)C(=O)Nc2ccc(C(F)(F)F)cc2)OCCCC[C@H](C)Oc2ccc(NS(=O)(=O)c3ccc(F)cc3)cc2C1=O	94.5*	nt	-2.9	-4.5	-2.2
Cc1ccc(S(=O)(=O)N(C)C[C@@H]2OCCCC[C@@H](C)Oc3ccc(NC(=O)CCCN(C)C)cc3C(=O)N([C@@H](C)CO)C[C@H]2C)cc1	4.7	nt	5.4	0.8	-3.5
O=C(C[C@H]1CC[C@@H]2[C@H](COC[C@@H](O)CN2C(=O)c2ccccc2F)O1)NCc1ccc(F)cc1	37.8*	nt	10.1	-2.4	-2.4
C[C@@H]1CN([C@@H](C)CO)C(=O)Cc2cc(NC(=O)NC3CCCCC3)ccc2O[C@H]1CN(C)CC1CC1	40.8*	nt	9.4	6.3	-0.1
C[C@@H]1CN([C@H](C)CO)S(=O)(=O)c2ccc(-c3ccc(F)cc3)cc2O[C@@H]1CN(C)CC1CC1	13.3	nt	27.4*	6.0	3.2
CCN1[C@@H]2Cn3c(ccc(-c4ccccc4OC)c3=O)[C@H]1[C@@H](C(=O)N1CCOCC1)[C@@H]2CO	-3.1	nt	1.3	-0.6	-1.1
O=C(O)CC(c1ccccc1)N1C(=O)c2ccccc2C1=O (stereo unspecified)	40.3*	-0.5	2.0	nt	-4.2
C[C@@H]1CCCCO[C@@H](CN(C)Cc2ccncc2)[C@H](C)CN([C@H](C)CO)C(=O)c2cc(NS(=O)(=O)c3ccccc3)ccc2O1	-4.6	nt	0.3	-0.9	-1.1
Cc1ccc(S(=O)(=O)N[C@@H]2CC[C@@H](CCNC(=O)CN3CCOCC3)O[C@H]2CO)cc1	25.9*	nt	-3.5	0.4	-0.5
CO[C@H](CN(C)C(=O)c1ccc2c(c1)OCO2)[C@H](C)CN([C@H](C)CO)S(=O)(=O)c1ccccc1	4.0	nt	1.1	-1.3	0.8
Cc1ccc(S(=O)(=O)N2CC[C@H]3[C@H](CO)Nc4ccc(-c5ccccc5F)cc4[C@H]32)cc1	18.2	nt	2.4	2.1	-2.3
O=[N+]([O-])c1cccc(NC(=S)N2CCc3ccccc32)c1	69.5*	8.2	-5.0	5.1	-0.1
COc1ccc2c(c1)[N+](C)(C)C(C)(C)C=C2C	-3.4	0.4	-2.2	5.0	44.8*
CC(C)CNC(=O)C1(C)CCCCCN1C(=O)c1csnn1 (stereo unspecified)	112.8*	-6.5	2.7	-1.2	9.8
C[C@H]1CCCCO[C@H](CN(C)C(=O)c2ccccc2)[C@@H](C)CN([C@@H](C)CO)C(=O)c2cc(NC(=O)Nc3ccc(F)cc3)ccc2O1	27.8*	nt	-0.2	-6.5	-5.2
O=C(C[C@H]1C[C@H]2c3cc(NS(=O)(=O)c4ccc(F)cc4)ccc3O[C@H]2[C@@H](CO)O1)NCCc1ccccc1	58.7*	nt	1.7	-0.9	-2.1

Screens as filed in PubChem BioAssay.
